Compound activity: PubChem, several laboratories
Insulin prom inh – TRM-6 insulin promoter activity inhibition; TRM-6 cells (human fetal islet line), insulin promoter-eGFP reporter, imaging; reporter expression induced with tamoxifen; inhibition, % at 2 µM; 130,000 tested, 0.9% active; AID 1273;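 active = inhibition above the mean plus 3 SD, with well images judged a real hit on visual review, cut at about 60% in these data, passing the limit was not always enough; inconclusive = inhibition over the cutoff but images rejected on review; inactive = inhibition not above the cutoff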
Autophagy mod – modulators of autophagy; MEF GFP-LC3 puncta imaging; test concentration mostly 10 µM; 190,000 tested, 0.98% active; calls only at 10 µM (by protocol);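 active = percentage of spot-positive cells more than 3 SD above its plate mean, without a fluorescence outlier flag or 80% toxicity; inconclusive = no clear call, values can overlap the other calls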;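 also: spot-positive cell cutoff set from DMSO-treated cells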
WT yeast gro inh – growth inhibition of WT yeast, mitochondrial fusion screen | mitochondrial fusion phenotypic screen, WT strain | inhibition, % at 10 µM | 190,000 tested, 2.1% active; in the data active = inhibition above about 58%; tested in S. cerevisiae
Ins promoter up – MIN6 insulin promoter up-regulation; MIN6 insulin promoter-GFP reporter, high-content imaging; hits give high values; z-score at 5 µM; 190,000 tested, 0.3% active;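 active = z-score above 3 at 5 µM with at least 500 cells counted in the well; inconclusive = wells under 500 cells, flagged as cytotoxic or low count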
Lmaj promast – inhibitors of Leishmania major promastigote growth; Leishmania major promastigotes, resazurin fluorescence viability; inhibition, % at 10 µM; 200,000 tested, 9% active; AID 1063; in the data active = inhibition above about 50%;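 also: promastigotes grown with compound for 44 hours at 28 °C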
Starred values were filed as active, the others as inactive; i = inactive; ? = inconclusive; / = no result shown; + = active, no number. In the library only some 11% were active in any assay of this set; here they are far more common.

SMILES	Insulin prom inh	Autophagy mod	WT yeast gro inh	Ins promoter up	Lmaj promast
CCCCCCC(C)NC(=S)Nc1cc(S(=O)(=O)N(C)C)ccc1C (stereo not given)	-36	i	-4	0.84	-5
COc1ccc(CC(=O)Oc2cc(C)[nH]c(=O)c2[N+](=O)[O-])cc1	-47	i	-8	0.13	-5
COc1ccccc1Oc1ccc(-c2cnc3ccccc3n2)cc1[N+](=O)[O-]	/	i	-31	/	10
NS(=O)(=O)c1ccc(NC(=S)Nc2nn(Cc3ccc(Cl)cc3Cl)cc2Cl)cc1	-52	i	1	-2.7	14
COc1ccccc1OCC(=O)Nc1cccc(C(=O)N2CCOCC2)c1	60	i	-13	1.1	0
CC(OC(=O)c1cccc(N2C(=O)c3ccccc3C2=O)c1)C(=O)Nc1ccc(N(C)C)cc1 (stereo not given)	-19	i	13	0.83	56*
CSc1nc(N)nc(SCC(=O)c2ccccc2)c1C#N	/	+	-7	-0.83	-4
COc1ccc(/C=C/C(=O)NCCCc2ccccc2)cc1	7	i	0	0.81	-6
CN(C(=O)c1ccccc1C(=O)OCC(=O)NCc1ccccc1)C1CCCCC1	-22	i	1	0	67*
CCCS(=O)(=O)c1nnnn1-c1cccc(OC)c1	16	i	76*	1.3	100*
COc1ccc(C=C(c2nc3ccccc3s2)c2nc3ccccc3s2)cc1O	-69	i	48	1	99*
COc1ccc(NC(=O)N(CCN2CCCC2)Cc2cc3cc(OC)c(OC)cc3[nH]c2=O)cc1	-38	i	-12	-1.1	2
CCS(=O)(=O)Nc1ccc(C2=NN(C(=O)c3ccco3)C(c3ccc(C)cc3)C2)cc1 (stereo not given)	20	i	-6	-1.6	74*
CS(=O)(=O)N(CC(=O)Nc1ccccc1C(=O)NCCc1ccccc1)c1ccc2c(c1)OCCO2	/	i	43	-0.59	99*
O=C(CN1C(=O)c2ccccc2C1=O)Nc1sc2c(c1C(=O)NCc1ccco1)CCCC2	92*	i	25	0.54	-4
COC(=O)c1ccc(NC(=O)CN2C(=O)CNC2=O)cc1	0	i	11	0.94	91*
CC(=O)N1CCN(CC(=O)Nc2c(Cl)ccc(C)c2Cl)CC1	/	i	-10	0.46	-1
COC(=O)c1nnn(-c2nc(N(C)C)nc(N(C)C)n2)c1C	12	i	-3	0.38	16
O=C(c1cccc(S(=O)(=O)N2CCOCC2)c1)N1CCCCCC1	0	+	3	0.09	-6
C=CCc1cc(Cl)ccc1OCCNCCCOC	15	i	-1	-0.35	100*
O=C(CCNC(=O)c1ccccc1)Nc1cccnc1	/	i	-4	/	-5
CCOC(=O)CC(=O)NC1(Cc2ccc(O)cc2)CCCCC1	36	i	-9	1	-4
COc1ccc(C2C(C#N)=C(N)OC3=C2C(=O)CCC3)cc1Cn1nc(C)c([N+](=O)[O-])c1C (stereo not given)	-43	i	-2	0.21	93*
CCCCC(=O)Nc1ccc(C(=O)Nc2ccc(S(=O)(=O)Nc3nccc(C)n3)cc2)cc1	33	i	-15	0.17	78*
CC(C)(C)N(Cc1ccccc1)C(=O)COC(=O)c1cccc([N+](=O)[O-])c1	/	i	-6	0.61	8
SMILES	Insulin prom inh	Autophagy mod	WT yeast gro inh	Ins promoter up	Lmaj promast
CCOc1cc(/C=C/c2nc3cc(C)c(C)cc3s2)ccc1OCC(=O)N1CCOCC1	7	i	-1	0.45	86*
Cc1cc(C)cc(N(C(=O)CNS(=O)(=O)c2ccccc2)C(C(=O)NCc2ccccc2)c2ccc(C)o2)c1 (stereo not given)	/	i	17	/	55*
COCCOC(=O)C1=C(C)NC(=O)N(C(C)=O)C1c1ccc(Cl)cc1 (stereo not given)	/	i	-11	-0.57	88*
COc1ccc(OC)c(C2C=C(c3ccc(C)c(C)c3)Nc3nnnn32)c1 (stereo not given)	/	/	6	0.05	/
Cc1ccccc1-n1nnnc1SCC(=O)NCC1CCCO1 (stereo not given)	/	+	3	0.14	-1
COc1ccc(O[C@H]2C=C[C@@H](c3ccccc3)O[C@@H]2COC(=O)CC/C(C)=N/OC[C@@H](O)[C@H]2O[C@@H]3OC(C)(C)O[C@@H]3[C@H]2O)cc1	24	i	-6	0.22	8
COc1cc(CNC2CCCC2)cc(Br)c1OCC(=O)Nc1ccccc1C	15	i	26	/	99*
COc1cc(/C=C/C(=O)OCC(=O)N2CCN(S(=O)(=O)c3ccc(C)cc3C)CC2)ccc1O	0	i	-24	-0.37	98*
Cc1nn(-c2ccccn2)c2nc(-c3cccs3)cc(C(=O)NCc3ccco3)c12	9	i	8	-0.27	53*
N#Cc1cc(-c2ccccc2)nc(Oc2ccc(Cl)cc2)n1	-172	i	-16	-1.7	77*
NS(=O)(=O)c1ccc(CNC(=O)c2cc(-c3ccccn3)nc3ccc(Cl)cc23)cc1	/	i	11	/	3
Cc1oc(S(=O)(=O)N2CCCCC2)cc1NC(=O)Nc1ccc(F)cc1	/	/	/	0.31	/
COCCn1c(=O)[nH]c(=O)c2c1nc(-c1ccc(-c3ccc(Cl)cc3[N+](=O)[O-])o1)n2Cc1ccccc1	-47	i	28	-0.92	25
COCCNC(=O)Cc1ccc(F)cc1	36	i	-5	3*	-5
CC1CCC(C(C)C)C(OC(=O)CSc2nccc(=O)[nH]2)C1 (stereo not given)	19	i	9	1.1	-5
COC(=O)c1ccc(NC(=O)C(=O)N2CCN(C(=S)Nc3ccc(OC)cc3)CC2)cc1	-14	i	3	0.54	31
COc1ccc(/C=N/NC(=O)c2ccc(COc3ccccc3Cl)o2)c(OC)c1C	11	i	-6	-0.17	56*
COc1ccc(CCNC(=O)c2ccc(SC)cc2OC)cc1	/	i	8	0.01	14
COc1ccc(-c2[nH]c(-c3cc(OC)c4c(c3)OCO4)nc2-c2ccccc2)cc1	15	i	63*	-1.7	89*
NC(=O)Cn1nnc(-c2ccc(CN3CCCCC3)cc2)n1	/	i	-16	-0.27	-1
Cc1sc2c3ccsc3ccc2[n+]1C	/	i	25	/	1
C=Cc1ccc2c(c1)N(C)C(=C)S2	/	i	-2	0.17	-6
O=C(Nc1cc(C(F)(F)F)ccc1-n1cnc2ccccc21)c1ccccc1	-32	i	3	0.06	10
CCN(CC)C(=O)/C(=C/c1cccc([N+](=O)[O-])c1)NC(=O)c1ccco1	-14	i	-10	-0.3	0
Fc1ccc(OCCCCN2CCOCC2)cc1	7	i	-14	/	85*
COc1ccc(N2CCN(C(CNC(=O)C(=O)NCC3CCCO3)c3ccco3)CC2)cc1 (stereo not given)	13	i	10	0.12	-4
O=c1c2ccccc2nc(SCc2nnc(-c3ccccc3Br)o2)n1-c1ccccc1	48	i	1	/	23
COc1cccc(Nc2nc3ccccc3n3cnnc23)c1	/	i	2	0.67	11
Cc1ccc(Nc2nc(N)c(C#N)c(CC#N)c2C#N)cc1	/	i	13	0.44	5
